# Measurements published in PubChem BioAssay AID1851 (National Center for Advancing Translational Sciences (NCATS), 2009).
# In all, about 16,000 compounds went through this assay and about 2,600 (16%) were called active. Inconclusive results (about 20%) are left out. The call rests on the fitted dose curve; in most records, active means well fitted curve in the direction sought with a large enough effect; inconclusive means small, poorly fitted or top-dose-only effect, or effect the other way; inactive means no such curve, though single readings can be large or run the other way. Only a sample is shown. Some compounds were tested as several samples or in several runs, with calls that do not always agree. Square brackets hold non-standard residues; d marks the D form. Peptide text beside a SMILES is read from it. * marks the point of attachment. ξ: configuration not given here. Cbz = O=C(OCc1ccccc1)*; ξA = CC(N)C(=O)O
# Biological target: Cytochrome P450 2D6 (Homo sapiens) (UniProt P10635)
# Sequence (P10635 whole entry, looked up): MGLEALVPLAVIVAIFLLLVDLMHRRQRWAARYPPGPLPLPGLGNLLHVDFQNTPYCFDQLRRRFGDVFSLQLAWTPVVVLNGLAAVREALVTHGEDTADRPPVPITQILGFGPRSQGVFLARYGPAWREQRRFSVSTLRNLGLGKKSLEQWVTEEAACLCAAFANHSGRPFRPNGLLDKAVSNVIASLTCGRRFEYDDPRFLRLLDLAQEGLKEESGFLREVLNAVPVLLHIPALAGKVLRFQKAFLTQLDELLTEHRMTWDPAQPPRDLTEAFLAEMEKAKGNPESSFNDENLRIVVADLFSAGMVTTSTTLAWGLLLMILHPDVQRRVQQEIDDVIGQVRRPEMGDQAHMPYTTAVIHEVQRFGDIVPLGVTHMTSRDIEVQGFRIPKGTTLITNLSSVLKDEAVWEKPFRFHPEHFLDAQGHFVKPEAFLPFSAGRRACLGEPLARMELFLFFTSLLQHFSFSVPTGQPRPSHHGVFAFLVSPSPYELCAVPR
# Assay: Cytochrome panel assay with activity outcomes
# Conditions: recombinant CYP, pro-luciferin dealkylation, luminescence, p450-cyp2d6; series mostly up to 57.1 µM; activity, negative = inhibition: at the top concentration
# On the % scale 0 is the no-effect control and ±100 the full control effect.
SMILES,"activity, negative = inhibition",AC50
CC1(C)CC(=O)C(C(C#Cc2ccccc2)C2=C(O)CC(C)(C)CC2=O)=C(O)C1,,inactive
Nc1c(-c2cccs2)cnn1-c1nc(-c2ccc(Cl)cc2Cl)cs1,,inactive
CC1(C)OC[C@@H]2O[C@H](n3cnc4c(N)nc(Cl)nc43)[C@@H](OS(C)(=O)=O)[C@@H]2O1,8.22% [at 11.4 µM] (inactive),
CCc1ccc(OCC(=O)NC(=S)Nc2ccc(F)cc2)c(Br)c1,,inactive
N#C[C@H](Cc1ccc(O)cc1)c1ccc(O)cc1,,inactive
Cc1ccc(CN2CC34C=CC(O3)C(C(=O)NCc3ccco3)C4C2=O)cc1 (centres undefined),-23.4% (inactive),
CN(C)CCCNC(=O)c1cc2c3ccccc3n(C)c2s1,1.67% (inactive),
COCC(=O)N/N=C/c1ccc(Sc2nc3ccccc3s2)o1,-14.8% (inactive),
Cc1ccc(C(N)=Nc2ccccc2)cc1,,3.16 µM (active)
Cc1ccc(NCCC(=O)c2ccc(Cl)c(Cl)c2)cc1,-27.8% (inactive),
Cc1cccc(C)c1NC(=O)C(c1ccccc1)N1CCC1=O (centres undefined),-9.63% (inactive),
CCN(CC(=O)O)CC(=O)O,9.63% [at 11.4 µM] (inactive),
COc1ccc(C2C(C(=O)N3CCN(C)CC3)c3ccccc3C(=O)N2C2CCCCC2)cc1 (centres undefined),-5.85% (inactive),
CC(=O)C[C@H](O)[C@@H](NC(=O)OC(C)(C)C)C(C)C,-3.21% [at 11.4 µM] (inactive),
CS(=O)(=O)N1CCC2(CC1)CN(Cc1nccs1)C2,4.64% (inactive),
O=C(O)C[C@H](NC(=O)CP(=O)(O)O)C(=O)O.[NH-][C@@H]1CCCC[C@@H]1[NH-].[Pt],7.2% [at 11.4 µM] (inactive),
CN(C)CCn1c(C(=O)O)cc2ccccc21,8.96% (inactive),
CC(=O)Nc1sc2c(c1CN1CCN(C)CC1)CCCC2,,12.6 µM (active)
Cc1cnn(CCC(=O)NNC(=S)Nc2cccc(Cl)c2)c1,-13.5% (inactive),
O=C(Nc1ccc(F)cc1F)c1cccn1-c1ncc(C(F)(F)F)cc1Cl,17.2% (inactive),
Cc1ncc(CSC(=N)N)n1Cc1ccccc1,-11.5% [at 11.4 µM] (inactive),
COc1ccccc1-c1cncnc1NCc1ccccc1,,15.8 µM (active)

SMILES,"activity, negative = inhibition",AC50
COc1ncc2nc(-c3cccs3)c(=O)n(-c3ccccc3)c2n1,1.35% (inactive),
O=C(Oc1ccccc1)N1CCC2(CC1)CCN(c1ccccc1)CC2,-6.87% (inactive),
COc1cc2cc3c(N)c(C(=O)Nc4sc(C)c(C)c4C#N)sc3nc2cc1OC,-0.0904% (inactive),
COC(=O)CNC(=O)C(C)NC(=O)CNC(=O)OCc1ccccc1 (stereo not drawn) (Cbz-Gly-[ξA]-Gly-OMe),25.8% (inactive),
COc1ccc(C2N(c3ccccn3)C(=O)C3CCCN32)c(OC)c1 (centres undefined),4% (inactive),
CCOc1ccc(NC2=NCC(=O)N2Cc2cccs2)cc1,,7.08 µM (active)
O=c1cnc2cnc(Oc3cccc(Cl)c3)nc2n1C[C@H]1CCCO1,-10.4% (inactive),
Cc1cc(C(=O)C(=O)NC(C)C)c(C)n1-c1ccc([N+](=O)[O-])cc1,18.9% (inactive),
COc1cccc([C@H]2Oc3ccc(OC)cc3/C(=N\O[C@@H](C)c3cn([C@H](CO)Cc4ccccc4)nn3)[C@@H]2O)c1,-6.89% [at 11.4 µM] (inactive),
COCCn1c(=O)c(-c2cccc(C#N)c2)nc2cnc(OCc3ccccc3)nc21,-16.4% (inactive),
CC(=O)Nc1nc2ccccc2n1Cc1ccccc1,-11.8% (inactive),
Cc1ccc(/C=C/c2ccc(=O)n(Cc3ccc(Cl)cc3Cl)n2)cc1,7.32% (inactive),
O=C(c1ccco1)N(CCC(c1ccccc1)c1ccco1)Cc1ccco1 (centres undefined),-23.7% (inactive),
N#CC(CC(=O)O)=C(c1ccccc1)c1ccccc1,9.93% [at 11.4 µM] (inactive),
CC/C=C\CC[C@H](O)C1=CCCCC1=O,0.601% [at 11.4 µM] (inactive),
CCn1ccnc1C[C@@H]1COc2ccccc2O1,,1.58 µM (active)
O=S(=O)(c1ccccc1)N1CCC2(CCN(C(c3ccccc3)c3ccccc3)CC2)CC1,-11.1% (inactive),
CC(C(=O)NC1CCCC1)N(C(=O)c1ccc(-c2ccccc2)[nH]1)c1ccccc1F (centres undefined),-20.3% (inactive),
O=c1n(CCCN2CCN(c3cccc(Cl)c3)CC2)nc2ccccn12,-11% (inactive),
O=C(CSc1nc2ccccc2s1)N1c2ccccc2Sc2ccccc21,3.68% (inactive),
Cn1c(=O)n(-c2ccc(Cl)cc2)c(=O)c2c3c(sc21)COC(C)(C)C3,7.91% (inactive),
O=C(O)c1cc(S(=O)(=O)N2CCCCC2)ccc1F,7.06% (inactive),

SMILES,"activity, negative = inhibition",AC50
COc1ccc(S(=O)(=O)N(CCc2ccccc2)CC(=O)N2CCOCC2)cc1,-14.5% (inactive),
O=C(c1ccc(Br)cc1)c1cc([N+](=O)[O-])ccc1N1CCCCC1,-4.02% (inactive),
CC(/C=N/n1c(-c2cccnc2)n[nH]c1=S)=C\c1ccccc1,,7.08 µM (active)
CC(C)OC(=O)c1cc2ccccc2oc1=O,-6.6% (inactive),
COc1cccc(Cn2c(=O)c(-c3cccs3)nc3cnc(OCc4ccccc4)nc32)c1,1.18% (inactive),
CCOc1ccc(NC(=O)c2ccc(Br)o2)c([N+](=O)[O-])c1,-3.66% (inactive),
Cc1ccc(-n2cc(C(=O)c3ccc4ccccc4c3O)cn2)cc1,-1.3% (inactive),
O[C@H](CN1CCN(c2cccc(Cl)c2)CC1)C(c1ccccc1)c1ccccc1,,12.6 µM (active) and inactive
COCCN1CN=C(Nc2nc3ccccc3o2)NC1,12% (inactive),
COc1ccc(/C=N/n2c(C)nnc2C)c(OC)c1,-1.27% (inactive),
CCCN(CC1CC1)c1nc(C)nc(Nc2c(Cl)cc(Cl)cc2Cl)c1Cl,,1.58 µM (active)
COc1ccc(C(=O)NN)cc1COc1ccc(Br)cc1,,12.6 µM (active)
COc1ccc2ccccc2c1/C=C\C(=O)c1ccccc1,7.33% [at 11.4 µM] (inactive),
COC(=O)c1cc(C(=O)c2cccc(Cl)c2Cl)cn1C,-19.6% (inactive),
COC(=O)[C@@H]1CC[C@H](C)[C@@H](c2ccc(C)cc2)N1C(=O)c1ccc(/C=N\O[C@@H](C)c2cn([C@H]3COC[C@H]3O)nn2)cc1,-10% [at 11.4 µM] (inactive),
COc1ccc(C(C(=O)NC2CCCC2)N(C(=O)c2snc(-c3ccc(F)cc3)c2N)c2ccc(F)cc2)cc1 (centres undefined),-4.46% (inactive),
CCOC(=O)c1cc(-c2ccccc2)sc1NC(=S)Nc1cc(C)ccn1,-4.98% (inactive),
Cc1ccccc1C(=O)N1CCN(c2ccc([N+](=O)[O-])c(NCc3ccco3)c2)CC1,-21.7% (inactive),
COc1n[nH]c2nncnc12,,inactive
N[C@@H](Cn1cc(I)c(=O)n(Cc2ccc(C(=O)O)cc2)c1=O)C(=O)O,,2.51 µM (active)
